Results on nine compounds are retold here after PubChem BioAssay.

The nature of experiment [1]: resazurin metabolic signal in HepG2 cells – cell-based, resazurin fluorescence, 24 h, PK04 Diversity Set, profiling panel (AID 1172). The settings on record: HepG2 viability, higher = more signal. Background: The colour change of resazurin is a common sign of viable cells or microbes.
Experiment [2] can be described thus: budding yeast growth changes without added modifier – OD600, strain BY4716, 24 h, basal condition, primary screen (AID 1173). The settings on record: S. cerevisiae BY4716 growth, OD600, 24 h; higher = more signal, called active from +8 up or from −8 down.
A short description of experiment [3]: viability profiling in MM1S myeloma cells – cell-based, resazurin fluorescence, basal, 24 h, PK04 Diversity Set, profiling panel (AID 1174).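 Note: MM1S multiple myeloma cell line.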 The settings on record: higher = more signal, called active from +8 up or from −8 down.
The target in experiment [4] is Dihydroorotate dehydrogenase (quinone), mitochondrial (Plasmodium falciparum (isolate 3D7)) (UniProt Q08210). The experiment in a line: inhibition of P. falciparum DHODH – biochemical, C-terminal His tag, absorbance 600 nm, primary screen (AID 1175).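 Note: recombinant parasite enzyme with a five histidine tag at its C terminus.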 The settings on record: PfDHODH enzyme, DCIP absorbance 600 nm; higher = more signal, called active from +8 up or from −8 down.
Dihydroorotate dehydrogenase (quinone), mitochondrial (Plasmodium falciparum (isolate 3D7)), sequence (Q08210 whole entry, looked up): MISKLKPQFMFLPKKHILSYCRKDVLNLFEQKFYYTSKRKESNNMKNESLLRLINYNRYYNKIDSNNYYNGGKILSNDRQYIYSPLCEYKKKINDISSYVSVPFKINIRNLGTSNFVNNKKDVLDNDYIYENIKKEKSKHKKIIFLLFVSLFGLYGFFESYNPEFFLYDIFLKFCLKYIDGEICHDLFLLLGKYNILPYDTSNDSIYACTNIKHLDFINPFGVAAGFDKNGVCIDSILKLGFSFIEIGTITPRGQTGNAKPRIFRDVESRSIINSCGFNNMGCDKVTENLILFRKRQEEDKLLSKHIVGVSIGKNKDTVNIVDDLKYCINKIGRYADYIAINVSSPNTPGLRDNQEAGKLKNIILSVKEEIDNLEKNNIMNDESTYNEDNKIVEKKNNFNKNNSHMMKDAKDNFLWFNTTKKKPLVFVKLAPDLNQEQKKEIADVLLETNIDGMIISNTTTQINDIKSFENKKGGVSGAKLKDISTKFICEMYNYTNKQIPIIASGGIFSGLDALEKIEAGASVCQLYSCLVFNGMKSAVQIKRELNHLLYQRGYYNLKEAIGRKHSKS

Experiment [5] is described as follows: inhibition of PAO1 biofilm formation – strain PAO1, LB-PBS medium, absorbance 600 nm, primary screen (AID 1176). The settings on record: P. aeruginosa PAO1 growth/biofilm, A600, 12 h; higher = more signal.
A short description of experiment [6]: growth modulation of vineyard yeast isolate – strain RM11-1a, OD600, basal, 24 h, primary screen (AID 1177).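 Note: cultures grown under basal conditions with no added stressor.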 The settings on record: S. cerevisiae RM11-1a growth, OD600, 24 h; higher = more signal, called active from +8 up or from −8 down.
A short description of experiment [7]: growth of efflux-deficient E. coli DRC39 – strain DRC39, OD650, 24 h, E. coli filamentation inducers, primary screen (AID 1178).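 Note: growth measured as culture turbidity by optical density at 650 nm.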 The settings on record: E. coli DRC39 acrAB, higher = more signal, called active from +8 up or from −8 down.
Experiment [8] can be described thus: growth of efflux-deficient E. coli DRC39 – strain DRC39, OD650, 48 h, E. coli filamentation inducers, primary screen (AID 1179).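 Note: screen aims at cell division blockers that make cells filament.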 Particulars: E. coli DRC39 delta-acrAB growth, higher = more signal, called active from +8 up or from −8 down.
A short description of experiment [9]: viability profiling in RPMI8226 myeloma cells – cell-based, resazurin fluorescence, basal, 24 h, PK04 Diversity Set, profiling panel (AID 1180).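 Note: RPMI8826 multiple myeloma cell line at 5000 cells per well.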 The settings on record: higher = more signal.
Experiment [10] deals with E3 ubiquitin-protein ligase XIAP (Homo sapiens) (UniProt P98170). The experiment in a line: small molecules binding XIAP protein – biophysical, small-molecule microarray, fluorescence 635 nm, primary screen (AID 1181).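 Note: score merges 667 nm emission and signal to noise over triplicate slides.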 The settings on record: higher = more signal.
E3 ubiquitin-protein ligase XIAP (Homo sapiens), sequence (P98170 whole entry, looked up, the tested form may be a part): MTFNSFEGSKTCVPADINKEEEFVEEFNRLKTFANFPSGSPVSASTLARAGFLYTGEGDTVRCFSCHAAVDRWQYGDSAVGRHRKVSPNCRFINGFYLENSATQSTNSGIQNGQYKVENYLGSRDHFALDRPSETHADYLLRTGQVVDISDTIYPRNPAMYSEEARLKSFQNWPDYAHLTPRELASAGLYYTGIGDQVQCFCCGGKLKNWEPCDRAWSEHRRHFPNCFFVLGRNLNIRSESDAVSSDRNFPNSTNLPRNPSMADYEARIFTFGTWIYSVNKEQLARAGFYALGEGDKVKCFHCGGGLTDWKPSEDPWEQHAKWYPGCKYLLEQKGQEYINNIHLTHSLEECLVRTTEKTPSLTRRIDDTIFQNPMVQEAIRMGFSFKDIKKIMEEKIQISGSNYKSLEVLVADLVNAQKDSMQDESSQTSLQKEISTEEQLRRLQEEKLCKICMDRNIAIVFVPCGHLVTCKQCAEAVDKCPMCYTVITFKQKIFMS
The test system of experiment [11] is XIP peptide (Xip251-270) binding. As to the kind of experiment: XIP fragment 251-270 binding compounds – biochemical, small-molecule microarray, fluorescence 635/667 nm, 0.1 µg/mL protein, primary screen (AID 1182). The settings on record: fluorescent protein binding, 635 nm, higher = more signal, called active from +8 up or from −8 down.
Experiment [12] deals with XIP peptide (Xip251-270). As to the kind of experiment: compounds binding XIP fragment 251-270 – biochemical, small-molecule microarray, fluorescence 635/667 nm, 0.5 µg/mL protein, primary screen (AID 1183). Particulars: fluorescence 635 nm, higher = more signal.
The nature of experiment [13]: blood-stage malaria parasite viability loss – strain 3D7, DAPI fluorescence, 100 nL, primary screen (AID 1184).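 Note: parasites grown inside human red blood cells in medium with human serum.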 Particulars: P. falciparum 3D7 growth, 3 d, higher = more signal.
For experiment [14], the target named is Homeobox protein Hox-A13 (Mus musculus) (UniProt Q62424). The experiment in a line: disruptors of Hoxa13 oligonucleotide interaction – biochemical, fluorescence polarization, labeled oligonucleotide, primary screen (AID 1185). The settings on record: Hoxa13:DNA binding, 15 min, higher = more signal, called active from +8 up or from −8 down. For orientation: Polarisation of emitted light reports the rotation of a fluorescent probe.
Homeobox protein Hox-A13 (Mus musculus), sequence (Q62424 whole entry, looked up): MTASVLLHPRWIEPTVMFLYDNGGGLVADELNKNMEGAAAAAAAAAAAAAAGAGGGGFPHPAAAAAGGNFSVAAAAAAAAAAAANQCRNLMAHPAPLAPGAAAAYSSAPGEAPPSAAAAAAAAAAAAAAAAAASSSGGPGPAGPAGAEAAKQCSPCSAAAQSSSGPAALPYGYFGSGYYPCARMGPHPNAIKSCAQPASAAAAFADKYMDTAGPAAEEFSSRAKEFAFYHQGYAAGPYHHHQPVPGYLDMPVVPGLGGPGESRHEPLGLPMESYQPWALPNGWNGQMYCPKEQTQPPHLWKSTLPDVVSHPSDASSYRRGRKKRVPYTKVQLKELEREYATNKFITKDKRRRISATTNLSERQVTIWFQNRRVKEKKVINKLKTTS

Experiment [15] can be described thus: blockers of DNA damage checkpoint Chk1 activation – imaging, HeLa, hydroxyurea, phospho-Chk1 antibody, percent positive cells, primary screen (AID 1186). The settings on record: hydroxyurea-induced phospho-Chk1 immunofluorescence imaging, higher = more signal.
Experiment [16] can be described thus: blockers of DNA damage checkpoint Chk1 activation – imaging, HeLa, hydroxyurea, phospho-Chk1 nuclear intensity, primary screen (AID 1187). The settings on record: hydroxyurea-induced phospho-Chk1 immunofluorescence imaging, higher = more signal.

SMILES strings stand for the structures. Active and inactive are the calls of the source. Unless noted, the rule behind the calls is not given here.

For the compound `Cc1ccccc1C(O)C1C=CC2C(=O)N(c3ccccc3)C(=O)C2N1Nc1ccccc1` (centres undefined), the z-score was -0.341 in experiment [1]; -2.84 (inactive) in experiment [2]; -0.516 (inactive) in experiment [3]; 0.956 (inactive) in experiment [5]; 0.0725 (inactive) in experiment [6]; -0.36 (inactive) in experiment [7]. For the same compound, the z-score in experiment [8] was 0.372 (inactive); in experiment [9] it was -0.0175; in experiment [13], -0.189; in experiment [14], -2.86 (inactive); in experiment [15] it was -1.2 (inactive); in experiment [16], -1.11 (inactive). Besides, the composite z-score in experiment [4] was 0.106 (inactive); in experiment [10], 0.265; in experiment [11], 0.766 (inactive); in experiment [12] it was 0.889.
Turning to `C=CCC(OC(C)=O)[C@@H]1[C@@H](N(Cc2ccc(-c3cccc(C(F)(F)F)c3)o2)C(=O)Cc2ccc(F)cc2)c2cc(OCCCO)ccc2N1C(=O)Cc1ccc2ccccc2c1` (some centres undefined), the z-score in experiment [1] is 0.533; in experiment [2], 0.658 (inactive); in experiment [3], 0.647 (inactive); in [5], 1.13 (inactive); in experiment [6], -0.245 (inactive); in experiment [7], -0.241 (inactive). Besides, the z-score was -0.088 (inactive) in [8]; 0.0748 in [9]; -0.328 in experiment [13]; -0.668 (inactive) in [14]; 0.19 (inactive) in experiment [15]; 0.0472 (inactive) in [16]. Further, the composite z-score was -1.35 (inactive) in experiment [4], -0.132 in experiment [10], -0.068 (inactive) in experiment [11] and -0.293 in experiment [12].
As for `COc1ccc([Si](C)(C)[C@H]2[C@H](CC(=O)N3CCC[C@H]3CO)O[C@@]3(C(=O)N(Cc4ccc(N5CCCCC5=O)cc4)c4ccccc43)[C@@H]2C)cc1`, the z-score in experiment [1] was -0.369; in [2] it was -0.0356 (inactive); in experiment [3] it was -0.563 (inactive); in experiment [5], -0.012 (inactive); in experiment [6], 1.57 (inactive); in experiment [7] it was -0.18 (inactive). Also, the z-score in experiment [8] is -0.244 (inactive); in experiment [9], -0.171; in experiment [13] it was -1.64; in experiment [14], -4.85 (inactive); in experiment [15], 0.268 (inactive); in experiment [16], 0.241 (inactive). The composite z-score in experiment [4] is -2.66 (inactive); in experiment [10], 0.197; in [11], 0.214 (inactive); in [12], 0.753.
Regarding `O=C1O[C@@H](c2ccccc2)[C@@H](c2ccccc2)N2[C@@H](c3ccc(OCCO)cc3)[C@]3(C(=O)Nc4ccc(C#CC5(O)CCCCCC5)cc43)[C@@H](C(=O)Nc3nc4ccccc4s3)[C@H]12`, the z-score in [1] was -0.369; in experiment [2] it was 1.28 (inactive); in experiment [3], -0.0769 (inactive); in experiment [5], 2.29 (inactive); in experiment [6], 2.45 (inactive); in [7] it was -0.27 (inactive). Also, the z-score is 0.261 (inactive) in experiment [8]; 0.519 in experiment [9]; -1.59 in [13]; 1.03 (inactive) in experiment [14]; 0.234 (inactive) in [15]; 0.42 (inactive) in experiment [16]. For the same compound, the composite z-score in [4] was -0.263 (inactive); in experiment [10] it was 0.147; in [11], 0.813 (inactive); in experiment [12] it was 0.667.
For the compound `C=CCC(OC(C)=O)[C@@H]1[C@@H](N(Cc2cc3ccccc3o2)C(=O)c2cccc3ccccc23)c2cc(OCCCO)ccc2N1C(=O)c1ccc2ccccc2n1` (some centres undefined), the z-score in experiment [1] was -1.01; in [2] it was -0.711 (inactive); in experiment [3], -0.367 (inactive); in experiment [5], 0.256 (inactive); in [6], 0.202 (inactive); in experiment [7], 0.935 (inactive). For the same compound, the z-score is 0.207 (inactive) in experiment [8]; -0.544 in experiment [9]; -1.99 in experiment [13]; -1.2 (inactive) in [14]; -0.0897 (inactive) in [15]; 0.0983 (inactive) in [16]. The composite z-score was 0.364 (inactive) in experiment [4], -0.393 in [10], -0.667 (inactive) in experiment [11] and 0.202 in experiment [12].
As for `CCCCN1CC=CC23O[C@@H]4/C=C\CCCOC(=O)C4[C@H]2C(=O)N(C(CO)C(C)C)[C@@H]3C1=O` (some centres undefined), the z-score was -0.101 in experiment [1]; 0.259 (inactive) in experiment [2]; -0.289 (inactive) in experiment [3]; -0.0432 (inactive) in experiment [5]; -0.427 (inactive) in [6]; 0.116 (inactive) in [7]. In addition, the z-score in [8] is -0.091 (inactive); in experiment [9], -0.235; in experiment [13], 1.18; in [14] it was -5.81 (inactive); in experiment [15], 0.458 (inactive); in [16] it was 0.188 (inactive). Also, the composite z-score was -1.4 (inactive) in [4], -0.0393 in experiment [10], 1.4 (inactive) in experiment [11] and -0.492 in experiment [12].
Regarding `CCCC=C(CCC)[C@@H](NC(=O)OCC(C)C)c1ccc(C(=O)OC)cc1`, the z-score was 1.78 in [1]; 0.463 (inactive) in [2]; 0.287 (inactive) in experiment [3]; 0.523 (inactive) in experiment [5]; -0.578 (inactive) in experiment [6]; 0.386 (inactive) in [7]. Also, the z-score in experiment [8] is -0.0328 (inactive); in [9], 0.754; in experiment [13], -0.102; in experiment [14] it was -1.31 (inactive); in [15], -0.468 (inactive); in experiment [16], -0.598 (inactive). Further, the composite z-score is -0.456 (inactive) in [4], 0.0651 in experiment [10], 0.402 (inactive) in experiment [11] and 0.279 in experiment [12].
As for `CCCN1C(=O)[C@@]2(c3ccc([N+](=O)[O-])cc3)CC(=O)N(CC34CC5CC(CC(C5)C3)C4)[C@@H]2c2ccc(CO)cc21`, the z-score in [1] is -0.113; in experiment [2], -0.547 (inactive); in experiment [3], -0.148 (inactive); in experiment [5], 0.186 (inactive); in [6], -0.664 (inactive); in [7] it was 0.2 (inactive). Besides, the z-score in experiment [8] was -0.255 (inactive); in experiment [9], -0.559; in [13], 0.877; in experiment [14], -1.71 (inactive); in [15], 0.177 (inactive); in experiment [16], -0.16 (inactive). In addition, the composite z-score in [4] was -4.78 (inactive); in experiment [10], 0.0666; in experiment [11] it was -0.349 (inactive); in [12], 0.483.
Regarding `C=C1C(=O)C=C2CN(C(=O)c3ccccc3)[C@@](Cc3ccc(OC)cc3)(C(=O)OC)[C@@H]12`, the z-score in experiment [1] is -0.187; in [2], 1.33 (inactive); in experiment [3], -1.82 (inactive); in experiment [5], 0.964 (inactive); in experiment [6], 0.468 (inactive); in experiment [7] it was -0.624 (inactive). Moreover, the z-score in [8] was -0.841 (inactive); in experiment [9], -4.1; in [13], -1.17; in experiment [14], -3.61 (inactive); in experiment [15], 0.395 (inactive); in experiment [16], 0.354 (inactive). Moreover, the composite z-score in [4] is 0.046 (inactive); in experiment [10], 0.107; in experiment [11], 0.187 (inactive); in experiment [12], 0.691.
